Compounds with a hit are over-represented: about 9.4% of the library has one in this group of screens.
IMPase cell inh – qHTS Assay for Identifying the Cell-Membrane Permeable IMPase Inhibitors; Inositol monophosphatase 1 (Rattus norvegicus), P97697; CHO-M1 cells, IP1 accumulation, HTRF TR-FRET ratio; inhibition (IP1 accumulation), % at 46.1 µM; 120,000 tested, under 10 active; active = well fitted curve in the direction sought with a large enough effect in the signal ratio, not every such curve was filed as active; inconclusive = small, poorly fitted or top-dose-only effect, or a change in a side signal; inactive = no such curve, though single readings can be large or run the other way; the % refers to the signal ratio;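 also: cells stimulated with carbachol in lithium chloride buffer; plate controls were DMSO basal wells for no effect and reference inhibitor wells for full effect; higher means more IMPase inhibition seen as more IP1 and lower FRET ratio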
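Measured: the HTRF emission ratio (665/620 nm) plus the 620 nm donor channel, each fitted to the Hill equation to give AC50. Cells were CHO-M1 given compounds up to 46 uM and a 30 min carbachol stimulation at 37C.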
ALDH1A1 inh – qHTS Assay for Inhibitors of Aldehyde Dehydrogenase 1 (ALDH1A1). Purified ALDH1A1, NADH fluorescence, propionaldehyde substrate. Potency, µM (doses to about 75.3 µM), for the others: top-dose activity, negative = inhibition, usual class: inhibitors. hit rate 7.3% among 220,000. AID 1030, 2008; active = well fitted inhibition curve with a large enough effect, not every such curve was filed as active; inconclusive = small, poorly fitted or top-dose-only effect, or another doubt; inactive = no such curve, though single readings can be large or run the other way;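 also: potency is read from the fitted curve at half-maximal effect; plate controls were no enzyme wells and a reference inhibitor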
Target sequence (P00352 whole entry, looked up): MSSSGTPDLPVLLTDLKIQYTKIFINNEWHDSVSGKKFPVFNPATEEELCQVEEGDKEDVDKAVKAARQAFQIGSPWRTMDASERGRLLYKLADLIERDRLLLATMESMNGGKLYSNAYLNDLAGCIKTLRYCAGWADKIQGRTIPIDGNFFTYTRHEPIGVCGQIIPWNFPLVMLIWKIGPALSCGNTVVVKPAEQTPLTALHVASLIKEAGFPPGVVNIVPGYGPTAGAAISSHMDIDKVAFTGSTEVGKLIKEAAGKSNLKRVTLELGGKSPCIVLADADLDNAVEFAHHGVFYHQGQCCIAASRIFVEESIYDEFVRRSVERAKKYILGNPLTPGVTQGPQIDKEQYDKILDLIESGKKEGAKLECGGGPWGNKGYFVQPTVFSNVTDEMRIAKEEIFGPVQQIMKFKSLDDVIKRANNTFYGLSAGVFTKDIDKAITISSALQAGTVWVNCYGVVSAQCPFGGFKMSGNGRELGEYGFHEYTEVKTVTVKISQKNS
HTT cytoprotect – qHTS Multiplex Assay to Identify Dual Action Probes in a Cell Model of Huntington: Cytoprotection (ATP) | PC12 HTT-Q103 induced, cytoprotection, ATP luminescence, 40 h | Potency, µM (series often up to 56.4 µM), for inactives: cytoprotection (ATP increase), hits mostly activators | hit rate 0.14% among 230,000 | AID 1471, 2008; also: potency is read from the fitted curve at half-maximal effect; % of control where 0% means no effect; nearly all actives have a fitted effect of over 45% in size
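Compounds were screened for protection of PC12 cells against cell death after tebufenozide induction (100 nM final) of mutant Huntingtin exon 1 (Q103) fused to GFP.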
IMPase Li inh – qHTS Assay for Identifying the Cell-Membrane Permeable IMPase Inhibitors: Potentiation with Lithium | Potency, µM (titrated, usually from 59.4 µM), without a hit: at the top dose activity, negative = IMPase inhibition, actives largely listed as inhibitors | hit rate 0.35% among 210,000 | CHO-M1 cells, IP1 TR-FRET (IP-One), carbachol + lithium | AID 1457, 2008;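 also: IP1 builds up when IMPase is blocked and the TR-FRET signal falls; potency is read from the fitted curve at half-maximal effect; plate controls were basal vehicle for no effect and high inhibitor control for full effect; nearly all actives have a fitted effect of over 50% in size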
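CHO-M1, 2000 cells/well, 16–30 h culture; cpd + low Li+, 30 min 37C; lysis with d2-IP1/Eu-anti-IP1 Ab, 10 min RT; TR-FRET 665/620 ratio and 620 channel; AC50 via Hill.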
HttQ103 aggreg – qHTS Multiplex Assay to Identify Dual Action Probes in a Cell Model of Huntington: Aggregate Formation (GFP). PC12 HttQ103-GFP aggregates, Acumen cytometry, 40 h. Potency, µM (titrated, usually from 46.1 µM), for the others: at the top dose activity change, negative = inhibition, most hits filed as inhibitors. hit rate 1.1% among 220,000; also: potency is read from the fitted curve at half-maximal effect; % is scaled to controls: 0 for no effect and ±100 for the full control effect; nearly all actives have a fitted effect of over 60% in size
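PC12 cells with ecdysone-inducible HTT exon1 Q103-GFP, induced by 100 nM tebufenozide, given compounds in a concentration series. GFP aggregates (1–25 um, 6 SD above background) counted in lysates by laser-scanning cytometry, 488 nm excitation.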
HPGD block – qHTS Assay for Inhibitors of HPGD (15-Hydroxyprostaglandin Dehydrogenase); 15-hydroxyprostaglandin dehydrogenase [NAD(+)] (Homo sapiens), P15428; purified HPGD, NADH fluorescence kinetic, PGE2 substrate; Potency, µM, for inactives: top-dose activity change, negative = inhibition, actives largely listed as inhibitors; hit rate 4.3% among 150,000; AID 894, 2007; active = well fitted inhibition curve with a large enough effect, not every such curve was filed as active; inconclusive = small, poorly fitted or top-dose-only effect, or another doubt; inactive = no such curve, though single readings can be large or run the other way; also: potency is read from the fitted curve at half-maximal effect; % is scaled to controls: 0 for no effect and ±100 for the full control effect
Target sequence (P15428 whole entry, looked up): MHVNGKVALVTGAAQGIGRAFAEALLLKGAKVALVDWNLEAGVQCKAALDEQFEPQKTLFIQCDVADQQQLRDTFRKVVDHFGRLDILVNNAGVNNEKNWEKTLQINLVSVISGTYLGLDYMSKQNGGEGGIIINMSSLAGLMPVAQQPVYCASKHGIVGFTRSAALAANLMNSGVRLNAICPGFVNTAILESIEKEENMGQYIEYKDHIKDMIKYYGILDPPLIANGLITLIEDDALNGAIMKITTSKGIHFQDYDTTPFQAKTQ
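NADH formation kinetics: reaction with 30 uM PGE2 and 1 mM NAD+ (final), 20 nM enzyme, Tris-HCl pH 8 with Tween 20, after 15 min compound preincubation at room temperature. Fluorescence change, last versus first of five reads.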
The depositor's hits bear a star; ? = inconclusive; . = no result given; [ ] = another dose, or the depositor's remark. Unless noted, calls follow the shape of the dose curve; as a rule, active = well fitted curve in the direction sought with a large enough effect; inconclusive = small, poorly fitted or top-dose-only effect, or another doubt; inactive = no such curve, though single readings can be large; an effect the other way counts as inactive or inconclusive.

SMILES	IMPase cell inh	ALDH1A1 inh	HTT cytoprotect	IMPase Li inh	HttQ103 aggreg	HPGD block
COc1ccc(CCNS(=O)(=O)c2ccccc2)cc1OC	5	-8%	-3%	1%[38.3 µM]	3.5µM*	-10%
COC(=O)c1ccc(C(NC(=O)OCc2ccccc2)/C(F)=C/[C@@H](C)C(=O)NCc2nc3ccccc3s2)cc1 (some centres undefined)	.	5%	0%	5%	.	-13%
CCOC(=O)C1=C(C)C(c2ccc(OC)cc2)NC(=S)N1 (centres undefined)	3	2.2µM*	-29%	17%[38.3 µM]	?	-9%
O=C(NC(=S)Nc1ccccc1N1CCOCC1)c1cccs1	.	40µM*	-10%[10 µM]	6%	?	-14%
CCOC(=O)c1c(NC(=O)CSc2nnc(-c3cccnc3)n2Cc2ccco2)sc(C)c1C	11	25µM*	-7%[10 µM]	19%[38.3 µM]	-20%	-21%
O=C(/C=C\c1ccc(-c2ccccc2)o1)c1ccccc1	-17	4µM*	33%[10 µM]	15%	20%	?
COc1ccc(NC(=O)Nc2sc(=S)n(C)c2C)cc1	.	16µM*	.	10%	.	.
CCN(C(=O)COc1cc(=O)n(CC)c2ccccc12)c1cccc(Cl)c1	13	6.3µM*	5%	16%[38.3 µM]	9%	-3%
CSc1nc2sc3c(c2c2nncn12)CCC3	.	7.9µM*	-5%[10 µM]	1%	-1%	-12%
COc1ccccc1C(=O)O/N=C(/c1ccncc1)c1ccc([N+](=O)[O-])cc1	.	20µM*	-6%	15%	0%	.
Cc1ccc(Cl)cc1N1CCN(C(=O)C2CCCN(S(=O)(=O)c3ccc(Br)s3)C2)CC1 (centres undefined)	3	.	.	.	.	.
CCOC(=O)c1ccc(NC(=O)CC2Nc3cc(C)c(C)cc3NC2=O)cc1 (centres undefined)	3	.	.	.	.	.
COc1cccc(C2C(C(=O)/C=C/c3ccco3)=C(O)C(=O)N2CCN2CCOCC2)c1 (centres undefined)	.	-2%	1%	3%	-6%	.
Cc1ccc(NC(=O)Nc2ccc(C(=O)N3CCOCC3)cc2)cc1	2	8%	1%	12%[38.3 µM]	-17%	-27%
COc1ccc(-c2csc(N3CCN(C(=O)c4ccco4)CC3)n2)cc1	10	28µM*	-2%	24%[38.3 µM]	?	-16%
COc1nsnc1NS(=O)(=O)c1ccc(NC(=S)NC(=O)c2cccnc2)cc1	.	20µM*	.	-1%	.	.
Cc1ccc(NC(=S)NC(=O)c2ccccc2)cc1NC(=S)NC(=O)c1ccccc1	.	3.5µM*	-7%[10 µM]	.	-7%[9.22 µM]	.
CC(C)c1ccc(N2C(=O)CC(Sc3nc4ccccc4o3)C2=O)cc1 (centres undefined)	2	0.71µM*	-148%	2%[38.3 µM]	3.5µM*	?
CC(=O)N1C2(C=CC1(C)C(=O)NCc1cc(F)cc(C(F)(F)F)c1)CCCCC2 (centres undefined)	.	-7%	-103%	-6%	.	-14%
O=C(NCCN1CCOCC1)c1cc2sccc2n1Cc1ccc(F)cc1	1	-14%	-16%	7%[38.3 µM]	27%	25µM*
Cc1cc(C(=O)CSc2nc3ccccc3[nH]2)c(C)n1CC1CCCO1 (centres undefined)	15	?	-76%	28%[38.3 µM]	?	16µM*
Cn1c(NC(=O)/C=C/c2ccco2)cc(=O)n(C)c1=O	.	?	24%[10 µM]	2%	10%	-7%
CC(=O)c1c(C)oc2ccc(O)c(CN3CCOCC3)c12	8	-12%	-9%[10 µM]	1%[38.3 µM]	-6%	-10%
NCCCCCC(=O)N/N=C/c1coc2ccccc2c1=O	.	.	10%[10 µM]	.	9%[9.22 µM]	.
COc1ccccc1S(=O)(=O)Nc1ccc(-c2nnc3n2CCCCC3)cc1	2	?	4%	-2%[38.3 µM]	-8%	32µM*
SMILES	IMPase cell inh	ALDH1A1 inh	HTT cytoprotect	IMPase Li inh	HttQ103 aggreg	HPGD block
C[C@@]12C=CC(=O)C=C1CC[C@H]1[C@H]3CC[C@](O)(C(=O)CO)[C@]3(C)CC(=O)[C@@H]12	5[20.6 µM]	2%[20.9 µM]	-8%[40.3 µM]	2%	.	-2%
O=[N+]([O-])c1ccc(Nc2nc3ccccc3s2)cc1	.	1.4µM*	-2%[10 µM]	0%	.	-29%
Cc1cc(=O)[nH]c(SCC(=O)Nc2cccc(C(F)(F)F)c2)n1	8	0%	-4%	4%[38.3 µM]	-25%	-14%
Cc1oc(C)c2c(=O)ccc3c(c12)OC(N)=C(C#N)C3c1ccccc1Cl (centres undefined)	5	25µM*	-18%	12%[38.3 µM]	?	-10%
Cc1cc(OCC(=O)Nc2ccccc2F)nc(C(C)C)n1	13	5%	-1%	21%[38.3 µM]	-5%	1%
CCOc1ccccc1-n1nnnc1SCC(=O)NC(=O)Nc1ccc2c(c1)OCCO2	4	13µM*	5%	22%[38.3 µM]	27%	-15%
Cc1oc(-c2ccccc2Cl)nc1CSCC(=O)N1CCCC1	0	?	13%[10 µM]	12%	-10%	-16%
COc1ccc(-c2nc3cnc(Oc4cccc(Cl)c4)nc3n(C3CC3)c2=O)cc1	.	?	-3%	?	.	.
COc1cc(NCC[C@@H]2CCCCN2)c2ncccc2c1	.	-1%[13.5 µM]	-75%[10 µM]	5%	.	-14%
COC(=O)c1ccc(C(NC(=O)OCc2ccccc2)/C(=C/[C@@H](C)C(=O)NCc2ccc(S(C)(=O)=O)cc2)c2cccnc2)cc1 (some centres undefined)	.	?	-4%	9%	.	-8%
Cc1ccc(CNC(=O)/C=C/c2ccc(Br)o2)cc1	.	3.5µM*	13%[10 µM]	-1%	-8%	-28%
Cc1cc(C(=O)N2CCN(c3ccc([N+](=O)[O-])cc3)CC2)no1	.	-10%	34%[0.074 µM]	5%	0%	-1%
CCOCCCNC(=S)N1CCC(NC(=O)C23CC4CC(CC(C4)C2)C3)CC1	.	?	33%[10 µM]	-2%	-20%	.
CCOc1ccc(OCc2ccc(C(=O)N3CCCC3)o2)cc1	-2[1.84 µM]	28µM*	5%[10 µM]	25%[38.3 µM]	-29%	?
COc1ccc(C#CC2C=CC(OC(C)=O)C(COC(C)=O)O2)cc1 (centres undefined)	.	0%[13.5 µM]	?	.	.	.
